Most compounds without a hit are left out; they make up all but 1.9% or so of the library.
DSG3 Ab inh: inhibitors of pemphigus antibody binding to human desmoglein-3; P32926; DSG3-coupled beads, scFv-anti-DSG3-GFP binding, flow cytometry; hits give low values; binding (percent of control), % at 10 µM; 310,000 compounds, 0.48% hits; AID 588358;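 active means binding more than 3 SD below its plate's average and above zero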;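 further: hits lower antibody fragment binding to DSG3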
CaV13 FRET inh: Primary screen for inhibitors of IQ motif and Ca2+-dependent inactivation inhibitor domain binding in CACNA1D, Förster resonance energy transfer in living cells, …; HEK cells, CFP/YFP FRET ICDI-IQ, plate reader, 10 min; percent FRET-ratio fall versus neutral wells; inhibition, % at 12.3 µM; 340,000 compounds, 0.098% hits;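 active means mean replicate inhibition of at least 30% and at least 1% of replicates passing that level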;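 further: 0% = median of the neutral control wells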
Vif imaging: blocks HIV Vif function; HEK293T cells, Vif self-association by quenched fluorescence, imaging, 24 h; inhibition, % at 7.49 µM; 340,000 compounds, 0.35% hits; AID 602346; in the data active means inhibition above about 50%, passing the limit was not always enough
NSD2 inh: blocks human histone methyltransferase NSD2. O96028. NSD2 peptide methylation, AlphaScreen, 120 min. inhibition, % at 12.5 µM. 310,000 compounds, 0.54% hits. AID 743445; in the data active means inhibition above about 50%
ATG4B inhibitor: ATG4B (human) cysteine protease inhibition; Q9Y4P1; ATG4B cleavage of LC3-PLA2, NBD-HPC fluorescence, 1 h; inhibition, % at 8.33 µM; 340,000 compounds, 0.51% hits; AID 504462; in the data active means inhibition above about 40%
Target sequence (Q9Y4P1 whole entry, looked up): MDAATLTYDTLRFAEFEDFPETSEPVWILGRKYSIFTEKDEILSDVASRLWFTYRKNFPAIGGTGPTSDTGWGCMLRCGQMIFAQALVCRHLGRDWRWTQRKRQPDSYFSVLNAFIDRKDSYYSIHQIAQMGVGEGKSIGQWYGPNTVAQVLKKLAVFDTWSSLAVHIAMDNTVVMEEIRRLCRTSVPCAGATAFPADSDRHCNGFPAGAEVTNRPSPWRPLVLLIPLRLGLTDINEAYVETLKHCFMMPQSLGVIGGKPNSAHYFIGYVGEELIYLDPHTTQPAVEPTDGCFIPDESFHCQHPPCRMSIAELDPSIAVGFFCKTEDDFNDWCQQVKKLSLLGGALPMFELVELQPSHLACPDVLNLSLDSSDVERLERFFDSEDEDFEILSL
Glyco luc inh: blocks N-linked glycosylation in D54 reporter cells. D54 ERlucT glycosylation luciferase reporter, 24 h; percent of 100 nM tunicamycin response. reporter increase, % at 12.5 µM. 360,000 compounds, 0.23% hits. AID 588692;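 active means mean luciferase reporter signal, scaled so untreated is 0 and the glycosylation-blocking control 100, at or above a set limit in every replicate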;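 further: luciferase carries N-glycosylation sites so blocking glycosylation raises the light; 0% = median of neutral control wells and 100% = median of 100 nM tunicamycin wells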
Alpha artifact: interferes with AlphaScreen signal, flagging NSD2 false positives; AID 1053174; 1,500 compounds, 9.4% hits; shares compounds with NSD2 inh; AC35, µM (highest dose often 10 µM), for inactives: at the highest dose activity change, negative = signal loss; AlphaScreen artifact counterscreen, preloaded methylated H4 peptide; call rule not given here
Starred values were filed as active, the others as inactive; u = inconclusive; x = no result shown.

SMILES | DSG3 Ab inh | CaV13 FRET inh | Vif imaging | NSD2 inh | ATG4B inhibitor | Glyco luc inh | Alpha artifact
COc1cc(/C=C2\C(=N)N3N=C(S(C)(=O)=O)SC3=NC2=O)ccc1OC(=O)c1cccs1 | 104 | -6 | 11 | 62* | 13 | 2 | -7%
Cc1cc(C)cc(NC(=O)C2C3C=CC4(O3)C2C(=O)N(CCCN2CCCC2)C4C(=O)NC2CCCC(C)C2C)c1 (stereo not drawn) | u | -7 | -4 | 50* | 1 | 1 | 3%
CCC1(C)Cc2c(sc3nc(SC)n(Cc4ccccc4)c(=O)c23)CO1 (stereo not drawn) | 109 | -5 | 5 | 2 | 2 | -3 | x
CC(=O)Nc1cccc(-c2nc3ccccc3[nH]2)c1 | 105 | -3 | -5 | 0 | -6 | 4 | x
Cc1cc(NS(=O)(=O)c2ccc(NC(=O)CSc3nnc(-c4ccncc4)n3Cc3ccco3)cc2)nc(C)n1 | x | x | x | 56* | x | x | -1%
c1ccc(CSc2ccc(-c3ccccn3)nn2)cc1 | x | 6 | -1 | -1 | -5 | -9 | x
N#C/C(=C\c1ccc(C#N)cc1)C(=O)c1ccccc1 | 102 | -19 | 0 | 0 | 1 | 4 | x
CC1=NOC(=O)/C1=C\c1ccc(-c2ccc(Cl)c(C(=O)O)c2)o1 | 86 | -3 | 6 | 84* | 8 | 3 | -7%
CNCCCCOc1ccccc1-c1ccccc1 | 95 | -3 | 5 | 64* | -6 | -4 | -7%
COc1ccc(C)cc1-n1c(SCC(=O)Nc2cccc(C(=O)O)c2)nc2ccccc2c1=O | 101 | -2 | -9 | 0 | -4 | 1 | x
CCN(CC(=O)Nc1cc(Cl)ccc1C)C(=O)CCS(=O)(=O)c1ccc(C)cc1 | 102 | -6 | -19 | -1 | -7 | 4 | x
O=C(O)CN1C(=O)/C(=C\c2cc(Br)ccc2OCc2ccc(F)cc2)SC1=S | 98 | -19 | -7 | 104* | 22 | 1 | -11%
N#CC1C(=O)Nc2cccnc21 (stereo not drawn) | 102 | -7 | -2 | 121* | x | 3 | 0%
CCOc1cc(/C=C2\SC(=N)N(c3nonc3N)C2=O)ccc1OCCN1CCOCC1 | 107 | -5 | 15 | 11 | -2 | 5 | x
Cc1cccc(NC(=O)CCN2CCCCC2)c1 | 96 | -20 | 14 | 66* | -1 | 1 | -5%
Cn1c(NCc2ccccc2)nc2cc(-c3ccccc3)sc2c1=O | x | -7 | -8 | -2 | x | -1 | x
Cc1ccc(-c2nc(NCCCO)c3ccccc3n2)cc1 | 118 | -2 | -4 | 2 | 1 | 3 | x
O=C1NC(NS(=O)(=O)c2ccccc2)(C(F)(F)F)C(=O)N1c1cccc(Cl)c1 (stereo not drawn) | x | -4 | -7 | 96* | -2 | 0 | -2%
Cc1noc(C)c1CSCC(=O)Nc1cc(S(=O)(=O)N2CCCCC2)ccc1OC(C)C | 100 | -6 | -5 | 0 | -10 | -3 | x
Cc1cc(C=O)c(C)n1-c1cccc(C(=O)O)c1 | 99 | -4 | 1 | 31 | 6 | 0 | x
O=c1cc(C=NNc2ccccc2)[nH]c(=O)[nH]1 | 96 | -4 | 8 | 52* | 0 | 4 | -5%
C=CCNC(=S)NCC1COc2ccccc2O1 (stereo not drawn) | 101 | -3 | -1 | 1 | 0 | -1 | x
Cc1cccc(NC(=O)CN2CCCCCC2)c1 | x | -2 | -9 | 0 | 0 | 1 | x
COc1ccc(/C=N/Nc2nnc(C)n2N)cc1OC | 97 | 10 | -4 | 111* | 3 | 7 | -3%
COc1cc(N)c2ncccc2c1Br | x | -9 | -5 | 152* | 2 | 8 | -2%
CC(=O)N1CCN(c2ccccc2NC(=O)c2ccc3ccccc3c2)CC1 | 103 | -4 | -4 | 53* | -7 | 1 | -1%
O=C1C(=Cc2ccco2)CCC1=Cc1ccco1 | 130 | -10 | 6 | 141* | 22 | 1 | -9%
Cc1cc(NCCCOC(C)C)n2c(nc3ccccc32)c1C#N | 91 | -5 | -2 | -4 | 3 | -1 | x
C/C(N)=C(/C#N)C(=O)CSc1nc2ccccc2c(=O)n1-c1ccc(C)cc1 | x | x | x | 0 | x | x | x

Screens deposited in PubChem by several laboratories.
